The list is not random: actives were taken first. Their share in the collection is about 1.3%.
MEX-5 binding: C. elegans MEX-5 TCR-2 RNA binding activity. MEX-5/FITC-TCR2 RNA binding, fluorescence polarization; hits give low values. Q9XUB2. activity score (negative = inhibition of binding), % at 10 µM. 300,000 compounds, 0.38% hits;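 active means inhibition past about -25% in most replicates, and total fluorescence under double the plate's negative control median, limit read from the data; inconclusive means replicates evenly split on the limit, or fluorescence at least double controls; inactive means too little inhibition in most replicates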;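 further: 0% = DMSO and -100% = 5 µM competing unlabeled TCR2 RNA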
eLon inh: inhibits E. coli Lon protease; P0A9M0; purified E. coli Lon protease, fluorescence polarization; inhibition, % at 7.94 µM; 360,000 compounds, 0.42% hits; AID 602123; in the data active means inhibition above about 13%, passing the limit was not always enough;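 further: 0% = enzyme with probe and DMSO and 100% = no enzyme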
Target sequence (P0A9M0 whole entry, looked up): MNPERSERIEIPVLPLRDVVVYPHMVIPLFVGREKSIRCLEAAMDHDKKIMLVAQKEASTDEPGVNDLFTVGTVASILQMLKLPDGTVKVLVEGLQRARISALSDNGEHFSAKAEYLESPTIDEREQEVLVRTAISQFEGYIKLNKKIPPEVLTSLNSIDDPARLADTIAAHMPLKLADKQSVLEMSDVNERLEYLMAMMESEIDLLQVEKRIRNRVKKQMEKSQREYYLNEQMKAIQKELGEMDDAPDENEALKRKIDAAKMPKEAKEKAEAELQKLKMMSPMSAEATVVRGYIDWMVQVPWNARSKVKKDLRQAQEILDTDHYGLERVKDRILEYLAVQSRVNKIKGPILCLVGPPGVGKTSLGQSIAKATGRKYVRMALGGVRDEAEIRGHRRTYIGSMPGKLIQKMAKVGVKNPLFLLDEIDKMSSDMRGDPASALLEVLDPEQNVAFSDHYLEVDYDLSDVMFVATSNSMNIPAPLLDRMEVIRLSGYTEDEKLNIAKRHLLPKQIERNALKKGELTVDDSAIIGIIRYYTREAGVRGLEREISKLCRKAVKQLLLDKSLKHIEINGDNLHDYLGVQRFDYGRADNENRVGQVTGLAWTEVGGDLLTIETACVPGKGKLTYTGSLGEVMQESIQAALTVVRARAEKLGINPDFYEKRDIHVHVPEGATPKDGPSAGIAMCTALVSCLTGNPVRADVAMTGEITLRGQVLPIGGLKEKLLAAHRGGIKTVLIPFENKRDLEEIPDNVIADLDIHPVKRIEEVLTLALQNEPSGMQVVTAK
Bcl-xL primary: blocks human Bcl-xL binding to Bim BH3 peptide | GST-Bcl-xL / FITC-Bim BH3 peptide fluorescence polarization | 320,000 compounds, 0.7% hits | AID 2129 | inhibition, % at 10.9 µM | Q07817;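 active means inhibition above the mean of all tested compounds plus 3 SD, cutoff set per campaign, cut at about 30% in these data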;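 further: 0% = DMSO wells and 100% = unlabeled Bim-BH3 peptide competitor; inhibitors lower millipolarization by displacing the labeled peptide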
EBV gp42 inh: inhibitors of Epstein-Barr virus glycoprotein 42 | Q1HVG2 | Fluorescence polarization binding assay, mP read-out | inhibition, % (tested at 21.74 µM) | 220,000 compounds, 0.42% hits | AID 1085; in the data active means inhibition above about 50%
GLD-1 RNA inh: GLD-1-TGE RNA interaction inhibition (C. elegans); Q17339; purified GLD-1 + fluorescein TGE RNA, fluorescence polarization; inhibition, % at 5.96 µM; 320,000 compounds, 0.44% hits; AID 2280;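 active means percent inhibition above a per-plate cutoff, the plate mean of test compounds plus 3 SD, cut at about 30% in these data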;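 further: 0% = DMSO wells with GLD-1 and probe and 100% = wells lacking GLD-1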
* marks the source's active call; other numbers are inactive results; ? = inconclusive; · = no result given.

SMILES	MEX-5 binding	eLon inh	Bcl-xL primary	EBV gp42 inh	GLD-1 RNA inh
CC1=CC(=C(C#N)c2nc3ccccc3s2)C=C(C)N1c1ccc(F)cc1	1.5	-3.3	5.9	179.9*	3.0
COc1cc(SC)ccc1C(=O)Nc1cccc(S(=O)(=O)NC2=NCCCCC2)c1	0.3	8.1	4.7	·	165.0*
COc1ccc(C2NC3=C(CCC3)C3(C#N)C(OC)(OC)N=C(N)C23C#N)cc1 (configuration not stated)	-17.6	-3.3	31.3*	2.9	20.1
O=C1NC(=O)/C(=C/c2cccc3ccccc23)S1	-0.8	2.9	7.7	·	9.1
COc1ccc(-c2cc(C(=O)NCC3CCCO3)on2)cc1OC (configuration not stated)	0.0	1.5	34.0*	·	6.9
CC(=O)Nc1cc2c(c(Cl)c1Cl)-c1ccccc1C2=O	·	-1.2	·	·	·
Nc1nccnc1C(=O)OCC(=O)NCCc1ccc(S(N)(=O)=O)cc1	0.1	10.0	35.2*	·	27.4
Nc1cc(N)c(OCC(F)(F)F)cc1OCC(F)(F)F	-0.6	9.6	39.3*	6.6	30.3
CC(NC(=O)C1CC(=O)N(c2ccc3c(c2)OCCO3)C1)c1ccccc1 (configuration not stated)	·	-3.4	·	·	·
COc1cccc(CN(C)C(=O)c2ccc3nccnc3c2)c1	1.4	-14.9	41.0*	29.1	10.1
NS(=O)(=O)c1ccc(NCCCn2ccnc2)c([N+](=O)[O-])c1	-9.4	-10.4	7.5	·	-1.0
Cc1cccc(-n2ncc3c2CCCC3NC(=O)CCN2CCCO2)c1C (configuration not stated)	-1.0	-9.6	2.2	·	9.2
COc1cccc(C(NC(C)=O)c2nc(-c3cccc(C#N)c3)cs2)c1 (configuration not stated)	·	-12.0	·	·	·
COC(=O)CSc1[nH]c2ccc(Br)cc2c1[N+](=O)[O-]	-1.4	-2.6	5.8	-2.8	-2.4
CN(CC(=O)N1CCc2[nH]c3ccc(F)cc3c2C1)CC1OCCO1	-5.8	·	10.0	0.5	3.6
COC(=O)CCC(=O)OC1(C)C(=O)C=C2C=C(C3CC3)N(c3ccc(CO)cc3)C=C2C1=O (configuration not stated)	-36.4*	·	63.5*	·	45.0*
O=[N+]([O-])c1cccc(/C=N/N=C\c2ccccc2)c1	0.0	-2.9	·	·	·
Cc1cc(NC(=O)/C(C#N)=C/c2ccco2)n(-c2ccccc2)n1	0.4	10.0	1.5	-4.3	6.6
Cc1cccc(N(C)S(=O)(=O)c2nnc(NC(=O)c3ccco3)s2)c1	-32.7*	-8.3	1.0	·	0.7
Cc1ccc(C(=O)N/C(=C\c2ccc(-c3ccccc3[N+](=O)[O-])o2)C(=O)NCCCN2CCOCC2)cc1	-7.1	6.7	31.7*	·	18.4
Cc1nc2ccc(NC(=O)NC(=O)c3c(Cl)cccc3Cl)cc2o1	1.0	5.2	43.1*	-6.5	2.1
CCN(CC)CCCOc1ccc(Cl)c(Cl)c1	-1.6	-9.8	36.0*	27.1	-0.9
COc1cccc(C2Nc3c(F)cc(Br)cc3C3C=CCC32)c1OC (configuration not stated)	4.0	-16.2	3.0	-3.9	2.5
Oc1ccc(C2=CSC3=NCCN23)cc1O	-30.3*	7.2	6.1	·	-3.6
O=C(C[n+]1cc(Br)cc2ccccc21)c1ccc(Cl)cc1	2.3	-18.7	84.1*	·	-35.9
SMILES	MEX-5 binding	eLon inh	Bcl-xL primary	EBV gp42 inh	GLD-1 RNA inh
COc1ccc(NC(=O)CSc2nc3ccccc3c(=O)n2CCCC(=O)NCC2CCCO2)c(OC)c1 (configuration not stated)	0.2	-1.7	0.5	·	5.1
O=C(/C(=C(\[O-])c1ccccc1)[n+]1ccc2ccccc2c1)c1ccc([N+](=O)[O-])cc1	-0.4	0.0	8.7	-5.8	1.5
CC(=O)c1ccc(OCc2cc(C(=O)NCCc3ccc(Cl)cc3)no2)cc1	0.0	7.4	8.1	·	3.6
CCOC(=O)N1CC=C2C(C#N)=C(N)C(C#N)(C#N)[C@H](c3ccccc3OCC)[C@H]2C1	-3.8	0.9	15.4	-9.8	17.1
CNC(=O)c1cc2cc(Br)ccc2s1	-1.7	14.4	2.9	1.9	0.1
Cc1ccc(-n2[nH]c(C)c(C=Nc3ccc4[nH]c(=O)[nH]c4c3)c2=O)cc1	-2.2	1.9	16.6	24.1	7.9
Cc1noc(/C=C/c2ccc(-c3ccccc3Cl)o2)c1[N+](=O)[O-]	1.6	-91.3	-58.8	129.8*	-60.2
O=C(O)c1ccc2c(c1)C(=O)N(c1ccc(OCc3ccccc3)cc1)C2=O	1.0	-5.9	12.2	·	1.1
CC(=O)N1CCn2c3c(c(=O)c4cc(C)ccc42)CCC31 (configuration not stated)	-10.7	0.7	32.5*	-7.1	11.6
COC(=O)CCC(=O)OC1(C)C(=O)C=C2C=C(C3CC3)N(Cc3ccco3)C=C2C1=O (configuration not stated)	-12.6	12.0	36.8*	26.2	15.2
O=C(Nc1cccc(S(=O)(=O)NC2=NCCC2)c1)c1cc(-c2ccco2)nc2ccccc12	-2.1	-0.6	27.3	82.2*	7.3
O=C(CSc1ccccn1)Nc1nonc1[N+](=O)[O-]	-0.2	-0.2	8.1	·	-1.5
C/C(=N/OC(=O)c1ccc(C)cc1)c1cccs1	-2.3	1.9	5.6	-14.9	-7.3
CN1CCc2cccc3c2[C@H]1Cc1ccc(O)c(O)c1-3	-84.3*	2.5	35.8*	-1.1	6.9
COc1ccccc1CCC(=O)OCc1csc(CC(=O)Nc2ccccc2C)n1	-26.7*	5.4	0.0	·	-0.1
O=[N+]([O-])c1ccc(Sc2cccc3cccnc23)c2cccnc12	-14.4	0.2	2.3	62.0*	1.0
COc1cccc2sc3ccc(NCCC4CCCN4C)cc3c(=O)c12 (configuration not stated)	-2.6	6.0	32.5*	·	35.8*
COc1ccccc1/C=N/N1C(=O)c2cccc3cccc(c23)C1=O	-2.5	-3.2	43.4*	37.2	2.8
COc1ccc(-c2csc(NC(=O)CSc3nc(C)nc4sc(C(=O)O)c(C)c34)n2)cc1	0.1	0.3	15.5	65.1*	-4.7
Cc1cc([N+](=O)[O-])cnc1N1CCOCC1	1.2	-2.9	2.6	-8.8	-4.6
C=CC[C@@H]1C=C[C@H](O/N=C/c2ccc(C(=O)N3[C@H](c4ccc(C)cc4)[C@@H](C)CC[C@H]3C(=O)OC)cc2)[C@@H](CO)O1	0.5	·	5.7	-9.0	5.9
COCCn1c(=NC(=O)C2COc3ccccc3O2)sc2cc(S(N)(=O)=O)ccc21 (configuration not stated)	-3.2	-6.3	-5.4	-8.9	7.2
N=c1oc2ccccc2cc1-c1nc(-c2ccccc2)cs1	2.5	-21.4	-0.9	-2.1	2.3
CC(C)C(c1nnnn1C1CCCCC1)N1CCc2ccccc2C1 (configuration not stated)	-3.9	1.4	2.6	-29.9	4.7
Cc1cc(C)c(NC(=O)COC(=O)c2cccc3c2C(=O)c2ccccc2C3=O)c(C)c1	1.9	-6.8	4.2	-10.2	11.3
Cc1cc(C)n2nc(SCc3cc(=O)oc4cc(C)c(C)cc34)nc2n1	1.0	·	4.6	5.7	-2.4
O=c1cc(CN2CCCCC2)c2c(ccc3ccccc32)o1	·	-2.7	·	·	·
O=c1[nH][nH]c2cc(=O)n(-c3cccc(C(F)(F)F)c3)nc12	-46.4*	1.0	9.3	-0.4	3.0
